Measured values: PubChem BioAssay (NCI)
About 79,000 compounds went through this panel and 15% of them were active in at least one assay; those are over-represented in the sample as a whole. Values without a mark were called inactive. Active and inactive are the calls of the source. Cut-off read from the data, not from the text of the source: active = growth inhibition above about 70%; inactive = the rest.

Test: NCI Yeast Anticancer Drug Screen. Data for the rad52 strain (AID 147);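 note: 0% = growth of vehicle-treated control cultures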
Details: S. cerevisiae rad52 mutant growth inhibition, hits give high values
Method: Growth inhibition of yeast strains with defined genetic alterations is measured as a screen for potential anti-cancer activity. Selected strains with alterations in DNA damage repair or cell cycle control were exposed to compounds and growth inhibition was measured relative to vehicle treated controls. The strain used in this assay is rad52

Row | SMILES | growth inhibition (at 1.2 µM) [%] | growth inhibition (at 3.7 µM) | growth inhibition (at 11.0 µM) | growth inhibition (at 33.0 µM) | growth inhibition (at 100.0 µM)
1 | COC(=O)C1=C(C(=O)OC)CC(n2nnc(C(=O)OC)c2C(=O)OC)=CC1 | -1 | 1% | 2% | 0% | -2%
2 | CCCCOc1ccc2nc(C)cc(N=[N+]=[N-])c2c1 | 8 | 9% | 14% | 20% | 86% (active)
3 | COc1ccc2nc3cccc([N+](=O)[O-])c3c(NCCNCCO)c2c1 | 69 | 90% (active) | 95% (active) | 96% (active) | 96% (active)
4 | CN(C)CC(CN(C)C)C(=O)/C=C/c1ccc(Cl)cc1Cl | 0 | -1% | 14% | 98% (active) | 97% (active)
5 | O=[N+]([O-])c1ccc2[nH]c3c(-c4ccccc4)nccc3c2c1 | -1 | 8% | 96% (active) | 97% (active) | 97% (active)
6 | O=C(O)c1ccc2cc(Cl)c3ccccc3c2c1 | 1 | 9% | 28% | 55% | 67%
7 | CN(C)CCCn1c2c3ccccc3ccc2c2oc(=O)c3ccccc3c21 | 3 | 33% | 86% (active) | 97% (active) | 98% (active)
8 | CC(C)(CN1CCCCC1)C(=O)/C=C/c1c(Cl)cccc1Cl | 12 | 35% | 68% | 98% (active) | 98% (active)
